Assay results reported in PubChem BioAssay.
Records with an inconclusive call do not appear. The source made the active and inactive calls.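 How the source made its calls, unless noted: active means viability at or below 10% of carrier control in both of two separate runs; inconclusive means viability at or below 10% in only one of the two runs; inactive means the rest.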

Columns and labels:
[1] = reducers of endogenous Her2 protein level, primary screen, SKBR3 breast tumor cells, AlphaScreen, ATP viability (AID 461;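 active means Her2 level under about 52% in both replicate screens, with viability over 70% of control, limit read from the data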;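 on Her2 level: lower value means less Her2 protein in the cells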;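 on viability: percent of carrier control wells set as 100% viability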); settings: 18-24 h, measured here: SKBR3 viability, ATP luminescence, at 10 µM
[2] = biological target: Receptor tyrosine-protein kinase erbB-2 (Homo sapiens) (UniProt P04626); test: as above; settings: 18-24 h, at 10 µM, stronger effect = lower value
Chain of Receptor tyrosine-protein kinase erbB-2 (Homo sapiens) (P04626 whole entry, looked up): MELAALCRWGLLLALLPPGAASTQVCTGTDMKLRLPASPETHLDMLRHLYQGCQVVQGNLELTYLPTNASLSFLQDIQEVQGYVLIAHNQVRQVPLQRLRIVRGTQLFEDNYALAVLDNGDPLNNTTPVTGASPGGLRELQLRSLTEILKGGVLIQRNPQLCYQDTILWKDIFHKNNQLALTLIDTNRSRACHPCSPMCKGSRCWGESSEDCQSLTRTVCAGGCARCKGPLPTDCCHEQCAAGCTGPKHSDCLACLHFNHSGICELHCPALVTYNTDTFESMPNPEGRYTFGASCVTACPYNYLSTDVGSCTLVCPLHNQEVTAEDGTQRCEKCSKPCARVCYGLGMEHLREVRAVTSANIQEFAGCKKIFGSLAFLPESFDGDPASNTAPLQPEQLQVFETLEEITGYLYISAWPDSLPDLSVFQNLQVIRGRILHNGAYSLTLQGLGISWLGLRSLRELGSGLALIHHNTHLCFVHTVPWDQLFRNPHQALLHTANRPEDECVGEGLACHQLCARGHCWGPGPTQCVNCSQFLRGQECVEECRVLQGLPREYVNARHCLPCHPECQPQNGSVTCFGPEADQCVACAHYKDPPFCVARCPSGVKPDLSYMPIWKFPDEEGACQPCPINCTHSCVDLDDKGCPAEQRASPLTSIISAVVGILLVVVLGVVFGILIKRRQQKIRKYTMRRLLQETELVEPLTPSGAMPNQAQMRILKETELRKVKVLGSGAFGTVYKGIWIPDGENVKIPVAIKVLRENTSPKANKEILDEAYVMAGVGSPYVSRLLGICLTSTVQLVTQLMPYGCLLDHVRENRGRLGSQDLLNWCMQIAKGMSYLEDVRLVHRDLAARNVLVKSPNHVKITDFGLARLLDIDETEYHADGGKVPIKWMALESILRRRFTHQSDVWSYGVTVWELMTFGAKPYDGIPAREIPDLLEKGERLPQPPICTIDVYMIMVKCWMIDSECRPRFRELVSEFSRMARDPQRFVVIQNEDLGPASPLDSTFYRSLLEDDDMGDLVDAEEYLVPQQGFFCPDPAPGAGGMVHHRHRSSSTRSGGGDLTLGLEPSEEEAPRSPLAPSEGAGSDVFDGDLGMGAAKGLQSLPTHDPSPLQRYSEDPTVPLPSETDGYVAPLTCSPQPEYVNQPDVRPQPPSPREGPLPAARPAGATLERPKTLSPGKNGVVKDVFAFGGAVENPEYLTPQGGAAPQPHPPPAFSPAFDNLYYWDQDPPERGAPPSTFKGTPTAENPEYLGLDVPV

[3] = SK-BR-3 cell growth inhibitors, pilot screen, 24 h, human (AID 572); settings: SK-BR-3 viability, CellTiter-Glo luminescence, at 10 µM, stronger effect = lower value;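 further: compound exposure lasted between 18 and 24 h rather than exactly 24 h; 100% = carrier-treated control wells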
[4] = HUVEC growth inhibition – cell-based, human, primary screen (AID 575;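 active means viability at or below 30% in both replicate assays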;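 further: 100% = median of untreated cell wells with 0.1% DMSO on each plate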); settings: HUVEC proliferation, CellTiter-Glo luminescence, 72 h; at 10 µM; stronger effect = lower value
[5] = growth inhibitors of H69AR lung tumor, primary screen, human, duplicate replicates (AID 580;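 active means viability at or under a set limit in both replicates, limit being median viability minus 3 SD, cut at about 48% in these data, passing the limit was not always enough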;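 further: 100% = mean luminescence of untreated wells and 0% = no signal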); settings: H69AR lung tumor cells viability, ATP luminescence, 72 h; at 10 µM; stronger effect = lower value
[6] = reversal of MRP1-mediated doxorubicin resistance, pilot screen, H69AR cells, doxorubicin co-treatment (AID 601;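 active means viability loss from added drug above about 55%, and viability with drug at most 40%, in both replicates, limit read from the data, passing the limit was not always enough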); settings: CellTiter-Glo, 72 h, at 10 µM; for differential viability (reversal): stronger effect = higher value
[7] = 384-well plate pilot, post-Golgi transport modulator project, inhibition of yeast transport mutant growth (AID 636; in the data active means inhibition above about 31%); settings: absorbance 615 nm, about 18 h, stronger effect = higher value
[8] = growth suppression of yeast trafficking mutant, preliminary HTS, modulators of trafficking downstream of Golgi apparatus project, 1536-format plate, OD 615 nm (AID 637; in the data active means inhibition above about 30%); settings: yeast transport mutant growth, absorbance 615 nm, 18 h; stronger effect = higher value
[9] = OD615 S. cerevisiae growth inhibition, permissive medium, pilot counter-assay, permissive growth control for S. cerevisiae lifespan shortening project (AID 705;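 active means growth inhibition above 25% in both replicates, a cutoff set 3 SD above the mean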); settings: OD615, 24 h, at 10 µM, stronger effect = higher value
[10] = Restrictive medium S. cerevisiae growth inhibition, OD615, pilot screen of yeast lifespan reduction project, restrictive growth control (AID 706;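 active means growth inhibition above a set limit, 3 SD over mean compound inhibition, in both replicates, cut at about 43% in these data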;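 further: modified DeaD lifespan yeast strain shifted to restrictive glucose medium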); settings: OD615, 48 h, at 10 µM, stronger effect = higher value
[11] = viability gain of MRP-1-high H69AR cells under doxorubicin, pilot screen, MRP-1 activator project, CellTiter-Glo, duplicate (AID 807;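 active means viability increase at or above a cutoff of the median across tested compounds plus 3 SD, cut at about 8.5% in these data, passing the limit was not always enough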;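 further: compound pretreatment 18-22 h then 72 h combined with doxorubicin; 0% = doxorubicin alone and 100% = vehicle without doxorubicin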); settings: H69AR viability with doxorubicin, CellTiter-Glo luminescence; at 10 µM; stronger effect = higher value
[12] = growth suppression of beta-catenin knockout HCT116, pilot screen, human colon tumor cells (AID 823;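 active means cell viability at or below a set limit in both duplicate runs, the limit being the all-compound median minus 4 SD, cut at about 23% in these data, passing the limit was not always enough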;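 further: 0% = wells killed by 20 µM Hyamine and 100% = untreated DMSO cell wells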); settings: CellTiter-Glo, 60 h, at 10 µM, stronger effect = lower value
[13] = growth suppression of PTEN-deleted HCT116, pilot screen, cell-based, HCT116 clonal line, CellTiter-Glo (AID 824;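 active means viability at or below 27.92% in each of two runs, the all-compound median minus 4 SD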;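 further: 0% = 20 µM Hyamine control and 100% = vehicle cell control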); settings: 60 h, at 10 µM, stronger effect = lower value
[14] = inhibitors of the yeast RAM network, pilot screen, dse1pr::URA3 reporter, 5-FOA selection (AID 869;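 active means inhibition over a set limit, the all-compound mean plus 3 SD, in both replicate runs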;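 further: 0% = DMSO wells with no growth and 100% = 10 µM 1-NA-PP1 with full growth; RAM network block rescues cells from 5-FOA so hits raise OD615 growth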); settings: S. cerevisiae dse1pr::URA3 5-FOA growth, OD615, 2 d; at 10 µM; stronger effect = higher value; strain carries analog-sensitive mutant Cbk1 kinase
[15] = RAM signaling pathway blockade in yeast – S. cerevisiae, Pdr1DBD-CYC8 efflux-inhibited sensitized strain, primary screen (AID 1298;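 active means RAM network inhibition above 8.4% in each of two replicates, 3 SD over the compound average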;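 further: 0% = DMSO untreated cells without growth and 100% = 10 µM 1-NA-PP1 full growth; higher means more yeast growth rescued from 5-FOA killing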); settings: S. cerevisiae cbk1-as DSE1-URA3 strain, 5-FOA growth OD615, 2 d; at 50 µM; stronger effect = higher value
[16] = H69AR cells + 2 uM doxorubicin, measured here: viability with 2 uM doxorubicin, stronger effect = lower value
[17] = H69AR cells, compound alone cytotoxicity

| Structure (SMILES) | viability [1] [%] | Her2 level [2] | viability [3] | viability [4] | viability [5] | differential viability (reversal) ([6]; H69AR cells + 2 uM doxorubicin) | viability [6, 16] [%] | viability [6, 17] [%] | inhibition [7] | inhibition [8] | growth inhibition [9] | growth inhibition [10] | viability increase [11] | viability [12] | viability [13] | inhibition [14] | RAM network inhibition [15] |
| --- | --- | --- | --- | --- | --- | --- | --- | --- | --- | --- | --- | --- | --- | --- | --- | --- | --- |
| O=C(CCN1C(=O)c2ccccc2C1=O)NCCN1CCOCC1 | 105 | 119% (inactive) | 105% (inactive) | 86.3% (inactive) | 95.3% (inactive) | -5.16% (inactive) | 101 | 95.3 | 1.95% (inactive) | -9.5% (inactive) | -11.9% (inactive) | -6.59% (inactive) | 0.61% (inactive) | 93.8% (inactive) | 104% (inactive) | 0.42% (inactive) | 2.35% (inactive) |
| COc1ccc(-n2c(Cc3cccn3C)nnc2SCC(=O)Nc2cccc(Cl)c2)cc1 | 103 | 89% (inactive) | 103% (inactive) | 63.3% (inactive) | 85.3% (inactive) | -2.28% (inactive) | 87.6 | 85.3 | -2.8% (inactive) | -2.67% (inactive) | 4.36% (inactive) | 21.3% (inactive) | -1.93% (inactive) | 76.5% (inactive) | 62.4% (inactive) | 0.615% (inactive) | 11% (inactive) |
| COc1ccc(S(=O)(=O)Cc2ccc(C(=O)N3CCOCC3)o2)cc1 | 106 | 126% (inactive) | 106% (inactive) | 94.2% (inactive) | 99.5% (inactive) | -1.56% (inactive) | 101 | 99.5 | 0% (inactive) | -0.83% (inactive) | -4.55% (inactive) | -13.3% (inactive) | -0.14% (inactive) | 111% (inactive) | 99.2% (inactive) | 0.96% (inactive) | 1.62% (inactive) |
| c1nc(NCC2CCCO2)c2[nH]cnc2n1 (centres undefined) | 83.5 | 91.5% (inactive) | 83.5% (inactive) | 93.4% (inactive) | 91.1% (inactive) | 7.82% (inactive) | 83.3 | 91.1 | -1.84% (inactive) | 4% (inactive) | -10% (inactive) | -5.46% (inactive) | 0.98% (inactive) | 100% (inactive) | 99.7% (inactive) | 1.3% (inactive) | 1.7% (inactive) |
| COC(=O)Cn1c(CN2CCOCC2)nc2c1c(=O)n(C)c(=O)n2C | 81.5 | 86.5% (inactive) | 81.5% (inactive) | 89.2% (inactive) | 99.8% (inactive) | 5.79% (inactive) | 94 | 99.8 | -4% (inactive) | -2% (inactive) | -0.42% (inactive) | 1.05% (inactive) | -0.73% (inactive) | 104% (inactive) | 96.7% (inactive) | 1.2% (inactive) | -1.44% (inactive) |
| COc1cccc(NC(=O)CSc2nnc(Cc3cccn3C)n2-c2ccc(F)cc2)c1 | 94.5 | 115% (inactive) | 94.5% (inactive) | 85.7% (inactive) | 78.2% (inactive) | -8.06% (inactive) | 86.2 | 78.2 | -7.73% (inactive) | -8% (inactive) | 0.385% (inactive) | 13.1% (inactive) | -4.32% (inactive) | 88.9% (inactive) | 90.1% (inactive) | 1.09% (inactive) | 6.98% (inactive) |
| c1ccn2c(SCc3ccc4c(c3)OCCO4)nnc2c1 | 108 | 108% (inactive) | 108% (inactive) | 93.8% (inactive) | 92.1% (inactive) | 0.37% (inactive) | 91.7 | 92.1 | -3.47% (inactive) | 1.67% (inactive) | 6.86% (inactive) | 12.2% (inactive) | -0.85% (inactive) | 96.6% (inactive) | 99.2% (inactive) | 0.305% (inactive) | 5.34% (inactive) |
| CCOC(=O)N1CCN(C(=O)c2ccc3nc4ccsc4c(=O)n3c2)CC1 | 97.5 | 102% (inactive) | 97.5% (inactive) | 87.2% (inactive) | 89.4% (inactive) | -1.36% (inactive) | 90.8 | 89.4 | -7.87% (inactive) | -6.39% (inactive) | 5.57% (inactive) | 7.09% (inactive) | -4.18% (inactive) | 101% (inactive) | 101% (inactive) | 0.335% (inactive) | -0.16% (inactive) |
| COc1ccc(S(=O)(=O)Nc2ccc(F)c(Cl)c2)cc1OC | 97.5 | 93.5% (inactive) | 97.5% (inactive) | 106% (inactive) | 96.6% (inactive) | 4.3% (inactive) | 92.3 | 96.6 | -2.21% (inactive) | -10.2% (inactive) | -15.3% (inactive) | 4.31% (inactive) | -1.4% (inactive) | 86.3% (inactive) | 87.6% (inactive) | 0.595% (inactive) | 1.81% (inactive) |
| O=C(C1COc2ccccc2O1)N1CCCC1 (centres undefined) | 80 | 112% (inactive) | 80% (inactive) | 86.8% (inactive) | 94.8% (inactive) | 1.71% (inactive) | 93.1 | 94.8 | -1.41% (inactive) | -10.2% (inactive) | -16.3% (inactive) | -10.1% (inactive) | -0.88% (inactive) | 105% (inactive) | 96.9% (inactive) | 2.62% (inactive) | -0.78% (inactive) |
| O=C(NCCCN1CCOCC1)c1ccc(CS(=O)(=O)c2c(Cl)cccc2Cl)o1 | 90.5 | 102% (inactive) | 90.5% (inactive) | 88.8% (inactive) | 92.3% (inactive) | -2.01% (inactive) | 94.3 | 92.3 | -0.67% (inactive) | -0.5% (inactive) | -11.8% (inactive) | -17.8% (inactive) | -1.26% (inactive) | 101% (inactive) | 92.3% (inactive) | 1.61% (inactive) | 5% (inactive) |
| O=C(CN1C(=O)c2ccccc2S1(=O)=O)NCc1ccccc1Cl | 90.5 | 108% (inactive) | 90.5% (inactive) | 99% (inactive) | 89.3% (inactive) | 6.38% (inactive) | 82.9 | 89.3 | -2.05% (inactive) | -2.17% (inactive) | -8.21% (inactive) | -12.6% (inactive) | -0.47% (inactive) | 102% (inactive) | 100% (inactive) | 0.125% (inactive) | 4.41% (inactive) |
